In the library only some 19% were active in any assay of this set; here they are far more common.
DT40 TDP1 no CPT = qHTS for Inhibitors of human tyrosyl-DNA phosphodiesterase 1 (TDP1): qHTS in cells in absence of CPT. hit rate 15% among 420,000. DT40 Tdp1-/- hTDP1 cells, no CPT, ATP luminescence, 48 h. AID 686978, 2013. Potency, µM (highest dose often 46.2 µM), without a hit: at the top dose activity change, negative = growth inhibition, actives largely listed as inhibitors; further: nearly all actives have a fitted effect of over 55% in size
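Growth kinetics read by CellTiter-Glo luminescence after ≥48 hr at 37 °C. Cells: DT40 Tdp1-/- stably carrying human TDP1, 400 per well, compound exposure in the absence of CPT (DMSO vehicle).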
TDP1 cell CPT = growth inhibition of DT40 Tdp1-/-;hTDP1 cells with camptothecin (screen for TDP1 inhibitors). chicken DT40 Tdp1-/-;hTDP1 cells + 20 nM CPT, ATP luminescence, 48 h. Potency, µM (titrated, usually from 46.2 µM), without a hit: at the top dose activity change, negative = growth inhibition, most hits filed as inhibitors. hit rate 12% among 420,000. AID 686979; further: nearly all actives have a fitted effect of over 55% in size
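Chicken DT40 Tdp1-/- cells stably complemented with human TDP1 were seeded at 400 cells/well in medium containing 20 nM camptothecin, exposed to pin-transferred compounds, and grown at 37 °C for at least 48 hr. Viability was read as ATP luminescence.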
KB-3-1 cytotox = kills parental KB-3-1 adenocarcinoma cells | KB-3-1 viability, CellTiter-Glo ATP luminescence, 72 h | Potency, µM (titrated, usually from 46.1 µM), usual class: cytotoxic | hit rate 1.4% among 400,000; further: nearly all actives have a fitted effect of over 60% in size
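Cytotoxicity measured as CellTiter-Glo luminescence after 72 h at 37 C. Compound titrations were pinned onto drug-naive KB-3-1 parental adenocarcinoma cells grown in DMEM with 10% FBS, and normalized data fitted to concentration-response curves.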
KB-V1 cytotox = KB-V1 MDR subline cytotoxicity. KB-V1 MDR cells viability, CellTiter-Glo, 72 h. hit rate 3.4% among 400,000. AID 1347076. Potency, µM (titrated, usually from 46.1 µM), most hits filed as cytotoxic; further: nearly all actives have a fitted effect of over 60% in size
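Readout: CellTiter-Glo luminescence, 10 min after addition. Cells: KB-V1 MDR subline, 72 h at 37 degrees C with compound. Analysis: corrected, normalized data fitted to concentration-effect curves.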
HT1080NT lethal = kills 2HG-producing HT-1080-NT fibrosarcoma cells. HT-1080-NT fibrosarcoma viability, CellTiter-Glo ATP luminescence, 48 h. Potency, µM (highest dose often 46.1 µM), for the others: at the top dose activity, negative = less viability, most hits filed as cytotoxic. hit rate 1.6% among 360,000;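 further: NT is the 2HG producing partner of a matched IDH1 knockdown line; 0% = DMSO-treated cells and -100% = media-only wells without cells; nearly all actives have a fitted effect of over 55% in size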
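Toxicity toward the 2HG-producing NT line was scored as %Activity, normalised to DMSO and no-cell wells, from CellTiter-Glo luminescence after 48 hours' treatment.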
HT1080 IDH1KD tx = HT-1080 IDH1 knockdown cell toxicity (counter line); HT-1080 IDH1 knockdown viability, ATP luminescence, 48 h; Potency, µM (titrated, usually from 46.1 µM), without a hit: at the top dose activity, negative = toxicity, actives largely listed as cytotoxic; hit rate 2% among 360,000; AID 686971;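 further: 0% = DMSO wells and -100% = cell-free medium wells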
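CellTiter-Glo luminescence after 48 h compound exposure at 37 degrees C of IDH1-knockdown HT-1080 cells in 5% FBS RPMI. %Activity scaled between DMSO wells and cell-free media wells, with curves fitted and assigned curve classes.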
An asterisk follows results filed as active; i = inactive; ? = inconclusive; / = not tested or not shown; ! = not confirmed by another sample; [ ] = another dose, or the depositor's remark. The call rests on the fitted dose curve; in most records, active means well fitted curve in the direction sought with a large enough effect; inconclusive means small, poorly fitted or top-dose-only effect, or another doubt; inactive means no such curve, though single readings can be large; an effect the other way counts as inactive or inconclusive. Unless noted, on the % scale 0 is the no-effect control and ±100 the full control effect; potency means the concentration at half of the fitted maximal effect.

SMILES	DT40 TDP1 no CPT	TDP1 cell CPT	KB-3-1 cytotox	KB-V1 cytotox	HT1080NT lethal	HT1080 IDH1KD tx
O=C(Nc1ncccn1)C1=C(O)c2ccccc2S(=O)(=O)N1Cc1ccccc1	5%	-10%	?	i	-2%	-3%
CCOC(=O)[C@]12CCC=C1N(Cc1cccc3ccccc13)C(=O)[C@H](CC(=O)NCCCCc1ccccc1)C2	16µM*	23µM*	?	16µM*	-18%	-19%
COCCNC(=O)C(c1ccc(C)o1)N(C(=O)c1snc(C(N)=O)c1N)c1cc(C)cc(C)c1 (configuration not stated)	?	?	i	i	-5%	-22%
COc1cc(NC(=O)c2nc3ccccc3n(C)c2=O)cc(OC)c1OC	?	-28%	i	?	/	/
Cc1nc(Nc2nc(CSc3ccc(Cl)cc3)cc(=O)[nH]2)nc2ccccc12	?	-25%	i	i	18%	12%
CC1(C)COC(/C=C/c2ccc([N+](=O)[O-])cc2)=N1	16µM*	?	?	21µM*	?	23µM*
O=C(Nc1nnc(-c2ccc(F)cc2)o1)c1ccc(S(=O)(=O)N2CCOCC2)cc1	2.9µM*	3.3µM*	4.1µM*	?	-15%	?
COc1cccc(C(=O)/C=C/Nc2ccc(S(=O)(=O)Nc3nc(C)cc(C)n3)cc2)c1	-33%	-19%	i	i	-1%	3%
CCOC(=O)c1c(-c2ccc(Cl)cc2)c(C#N)c(=O)n(N)c1N	0.52µM*	?	i	i	-17%	-22%
N#C/C(=C\c1c[nH]c2ccc(Br)cc12)c1ccccn1	21µM*	?	i	i	26µM*	?
Cc1cc(C)nc(SCc2ccc(C(=O)N/N=C/c3ccccn3)cc2)n1	21µM*	?	i	?	-28%	?
C[C@H]1COC(=O)[C@H](CC(=O)OC(C)(C)C)C/C=C\C[C@H](CC(=O)N(CCO)Cc2ccccc2)C(=O)N1	-10%	-10%	i	i	3%	4%
O=S(=O)(NCc1ccc(F)cc1)c1ccc(-c2cnc(C3CC3)o2)cc1	10µM*!	18µM*	i	?	?	?
Cc1ccc(NC(=O)c2sc3ncnc(N(C)C4CCCCC4)c3c2C)c(C)c1	?	?	i	i	/	/
Fc1cccc(Nc2ncnc3c2cnn3-c2ccccc2)c1	16µM*	?	i	?	-8%	-8%
CC(NC(=O)Cc1ccsc1)c1ccc(F)cc1 (configuration not stated)	-13%	15%	i	i	10%	14%
O=C(CC(=O)c1ccccc1)Nc1ccccn1	2%	29%	i	i	17%	16%
CCOC(=O)C(C#N)=CN1CCNc2ccccc21	-6%	-14%	i	i	7%	6%
CCc1ccccc1N(CC)C(=O)c1c(C)oc2ncn(C)c(=O)c12	?	?	i	i	/	/
CCCc1nc2ccc(Cl)cn2c1Cc1ccccc1OC	12µM*	7.3µM*	?	i	?	?
C=CCOc1c(Br)cc(CNc2ccc(NC(=O)CCC)cc2)cc1OCC	16µM*	?	i	i	-20%	-26%
Cc1ccc(S(=O)(=O)C(CNC(=O)C(=O)NCc2ccc(Cl)cc2)c2ccco2)cc1 (configuration not stated)	-14%	-3%	i	i	/	/
CC(=O)N1N=C(c2ccc3ccccc3c2)OC12CCCC2	?	21µM*	i	?	5%	-2%
Cn1c(SCC(=O)NC(=O)NCc2ccccc2)nnc1C(F)(F)F	-23%	-9%	i	i	-3%	-3%
CCOC(=O)N1CCN(C(=O)CN(c2cccc(C)c2)S(=O)(=O)c2ccccc2)CC1	-14%	4%	i	2.9µM*	11%	9%
SMILES	DT40 TDP1 no CPT	TDP1 cell CPT	KB-3-1 cytotox	KB-V1 cytotox	HT1080NT lethal	HT1080 IDH1KD tx
Cc1ccc(S(=O)(=O)NCc2ccc(C(=O)NC3CCC(O)CC3)cc2)cc1C (configuration not stated)	-8%	-11%	i	i	-1%[9.24 µM]	3%
COc1ccccc1OCC(=O)NNC(=O)c1ccoc1C	?	15µM*	i	i	7%	-19%
CC1CCN(C(=O)Cn2c(-c3cccs3)cc3cc(Cl)ccc32)CC1	?	16µM*	i	i	/	/
CCc1ccc(C2c3c(-c4cc(C)ccc4O)n[nH]c3C(=O)N2CCO)cc1 (configuration not stated)	?	?	i	i	/	/
CC(=O)Nc1ccc(C(=O)OCC(=O)N(c2ccccc2)C2CCCCC2)cc1	23µM*	?	i	i	5%	4%
CCc1nc2ccc(C(=O)NCCNC(C)=O)cn2c1N(CC)CCOC	-2%	3%	i	i	11%	27%
C=CCNC(=O)C(=O)NCC(c1ccc2c(c1)OCO2)N1CCN(c2ccc(F)cc2)CC1 (configuration not stated)	?	16µM*	i	i	-1%	-13%
Cc1cccc(NC(=O)CSc2nc(-c3ccco3)nc3cc(=O)[nH]n23)c1	-24%	-23%	i	i	/	/
COCCn1c(SCC(=O)Nc2cccc(C)n2)nnc1-c1ccco1	0%	2%	i	i	16%	11%
Cc1ccc(-c2nc(S(=O)(=O)c3ccccc3)c(SCC(=O)NCC3CCCO3)o2)cc1 (configuration not stated)	23µM*	?	i	i	0%	-10%
NCCSc1c(-c2ccccc2)[nH]c2ccccc12	21µM*	?	i	i	-12%	-4%

Screening results from PubChem BioAssay.
